# Bioassay records: PubChem BioAssay, several laboratories
# A selection: hits, their analogues and other compounds. The true share with any hit is near 2.3%.
# SENP6 block: SENP6 protease inhibition. Q9GZR1. Recombinant SENP6 catalytic domain, aminoluciferin luminescence. inhibition, % at 10 µM. 330,000 compounds, 1.8% hits;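 active means inhibition above about 50% at the single tested dose, limit read from the data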;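 further: plate controls were DMSO wells with enzyme for no effect and DMSO wells lacking enzyme for full effect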
# SENP8 block-1: SENP8 (human) protease inhibition. Q96LD8. recombinant SENP8, Nedd8 substrate fluorescence. inhibition, % at 20 µM. 360,000 compounds, 0.64% hits; in the data active means inhibition mostly above about 40%, no sharp cut-off; inactive means mostly below about 27%
# Target sequence (Q96LD8 whole entry, looked up): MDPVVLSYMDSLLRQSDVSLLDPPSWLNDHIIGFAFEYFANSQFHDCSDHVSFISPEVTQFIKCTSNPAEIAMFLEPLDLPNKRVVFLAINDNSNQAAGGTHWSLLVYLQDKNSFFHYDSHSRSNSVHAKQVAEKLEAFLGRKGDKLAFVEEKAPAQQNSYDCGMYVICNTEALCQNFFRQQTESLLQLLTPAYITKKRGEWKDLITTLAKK
# LGR2 antag: Drosophila LGR2 receptor signaling inhibition; HEK293 LGR2, CRE-luciferase, bursicon-stimulated, 4 h; inhibition, % at 9.99 µM; 380,000 compounds, 0.35% hits; AID 720647;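 active means drop in luminescence signal, shown as inhibition above about 50% in the replicate tests, limit read from the data, passing the limit was not always enough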;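 further: agonist challenge used bursicon conditioned medium at about half maximal strength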
# HSP90 inh: blocks HSP90-mediated luciferase refolding in reticulocyte lysate; AID 1789; 290,000 compounds, 0.91% hits; inhibition, % at 5.6 µM; Rabbit reticulocyte lysate, luciferase refolding luminescence, 3 h;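 active means inhibition above the screen-wide mean plus 3 SD, computed separately per campaign, cut at about 16% in these data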;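 further: 0% = DMSO wells and 100% = 60 µM geldanamycin wells; inhibitors lower the luminescence because luciferase stays unfolded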
# SENP7 inh: inhibitors of human SENP7 protease. Q9BQF6. recombinant SENP7, Z-RLRGG-aminoluciferin luminescence, 40 min. inhibition, % at 5 µM. 330,000 compounds, 1.5% hits. AID 434973;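 active means inhibition above about 50% at the single test dose, limit read from the data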;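 further: plate controls were DMSO with enzyme for no effect and no enzyme buffer wells for full effect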
# SENP8 block-2: blocks the human protease SENP8. purified SENP8, Z-RLRGG-aminoluciferin cleavage, luminescence. inhibition, % at 10 µM. 330,000 compounds, 1.2% hits. AID 2540; in the data active means inhibition above about 50%
# SENP8 confirm: human SENP8 inhibition, confirmed | shares compounds with SENP7 inh | Recombinant SENP8, Z-RLRGG-aminoluciferin luminescence, 60 min | inhibition, % at 12.5 µM | 6,200 compounds, 40% hits;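 active means mean inhibition across replicates above about 50%, limit read from the data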
# SENP6 conf: human SENP6 inhibition, confirmed; inhibition, % at 12.5 µM; 6,200 compounds, 58% hits; AID 488915; recombinant SENP6, Z-RLRGG-aminoluciferin luminescence; shares compounds with SENP7 inh
# SENP7 confirm: confirmation of human SENP7 protease inhibitors; shares compounds with SENP7 inh; recombinant SENP7, Z-RLRGG-aminoluciferin luminescence, 40 min; inhibition, % at 12.5 µM; 6,200 compounds, 69% hits
# Casp3 select: caspase-3 inhibition (SENP selectivity assay); inhibition, % at 12.5 µM; purified caspase-3, Z-DEVD-aminoluciferin luminescence, 60 min; AID 488918; 6,200 compounds, 60% hits; shares compounds with SENP7 inh;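 active means mean inhibition above about 50%, limit read from the data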;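 further: plate controls were enzyme with DMSO for no effect and wells without caspase-3 for full effect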
# Target sequence (P42574 28-227 limits assumed): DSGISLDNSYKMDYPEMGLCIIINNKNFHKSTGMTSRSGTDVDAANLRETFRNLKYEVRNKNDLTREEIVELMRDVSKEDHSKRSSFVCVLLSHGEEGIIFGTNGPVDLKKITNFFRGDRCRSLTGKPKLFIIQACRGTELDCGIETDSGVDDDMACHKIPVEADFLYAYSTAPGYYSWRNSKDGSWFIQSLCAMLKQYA
# Luc interf: interferes with luciferase luminescence in SENP counter-screen; AID 488919; Pre-incubated SENP8/Z-RLRGG-aminoluciferin, luciferase luminescence interference; 6,200 compounds, 39% hits; shares compounds with SENP7 inh; inhibition, % at 12.5 µM;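 active means mean inhibition above about 50% when retested at one dose, limit read from the data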;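 further: plate controls were DMSO wells with completed reaction for no effect and substrate without enzyme for full effect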
# * = called active by the depositor; · = not tested or not shown.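 How the source made its calls, unless noted: active means mean inhibition above about 50% in the one-dose retest (limit read from the data); inactive means the rest.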
SMILES,SENP6 block,SENP8 block-1,LGR2 antag,HSP90 inh,SENP7 inh,SENP8 block-2,SENP8 confirm,SENP6 conf,SENP7 confirm,Casp3 select,Luc interf
COC(=O)c1nn(-c2ccc(-c3ccccc3)cc2)cc1O,97*,-492,·,13,97*,93*,92*,98*,102*,95*,88*
Cn1c(=O)c2c(SCc3ccccc3)nc(C3CC3)nc2n(C)c1=O,50,18,11,2,68*,10,7,22,25,30,3
Cc1noc(C)c1NC(=O)Nc1ccc2c(c1)CC(=O)N([C@H](C)CO)C[C@@H](C)[C@@H](CN(C)C(=O)NC1CCCCC1)O2,·,·,-24,·,·,·,·,·,·,·,·
Cc1ccc(C2=Nc3ccccc3N=C(C(Cl)Cl)C2)cc1,84*,-65,14,15,58*,69*,38,37,72*,86*,80*
Cc1cccc(N/N=C(\C#N)S(=O)(=O)C(C)(C)C)c1,·,23,-10,0,·,·,·,·,·,·,·
O=C(C[C@@H]1C[C@H]2c3cc(NC(=O)NC4CCCC4)ccc3O[C@H]2[C@H](CO)O1)NCCc1ccccc1,·,·,-24,·,·,·,·,·,·,·,·
Cc1cccc(-c2ccc([C@@H]3[C@@H](CO)N4C(=O)CN(C(=O)NC5CCCCC5)C[C@@H]34)cc2)c1,·,·,9,·,·,·,·,·,·,·,·
Cc1ccc(-c2cc(C(=O)Nc3cccnc3)[nH]n2)c(O)c1C,98*,24,-80,-1,95*,93*,96*,97*,101*,90*,96*
O=C(Nc1cc([N+](=O)[O-])ccc1O)c1ccc2c(c1)C(=O)N(Cc1ccco1)C2=O,82*,8,-20,-1,38,76*,47,84*,74*,77*,84*
CCCCCc1ccc(-c2ccc(OC)cc2)nc1,52*,12,-100,-5,39,27,25,32,64*,34,32
CC(C)(C)c1ccc(C(=O)Nc2cccnc2)cc1,69*,9,7,3,62*,53*,12,55*,86*,66*,62*
Cc1ccc(N=Nc2c(C)[nH]n(C(N)=S)c2=O)cc1C,90*,57*,-64,-1,78*,78*,61*,54*,67*,73*,16
C[C@@H]1CN([C@H](C)CO)C(=O)Cc2cc(NC(=O)Nc3ccc(F)cc3)ccc2O[C@H]1CN(C)C(=O)NC1CCCCC1,·,·,3,·,·,·,·,·,·,·,·
Cc1ccc(/C=N/c2sc3c(c2C#N)CCC3)o1,93*,16,-75,2,91*,90*,5,84*,94*,36,52*
CC(C)CC#Cc1cnc2c(c1)C(=O)N([C@@H](C)CO)C[C@@H](C)[C@@H](CN(C)Cc1ccccc1F)O2,·,·,7,·,·,·,·,·,·,·,·
COc1ccc(-c2csc(Nc3ncccc3C)n2)cc1OC,49,-38,·,2,14,14,·,·,·,·,·
COc1cc(NC(=O)/C=C/c2ccccc2[N+](=O)[O-])cc(OC)c1,73*,14,-40,1,63*,55*,11,8,-3,0,0
CCOC(=O)COc1ccc2c(=O)c(-c3ccccc3)coc2c1,15,21,-16,2,4,15,·,·,·,·,·
C[C@H]1CN([C@@H](C)CO)C(=O)Cc2cc(N(C)C)ccc2O[C@@H]1CN(C)S(=O)(=O)c1cccs1,·,·,-3,·,·,·,·,·,·,·,·
CS(=O)(=O)N1[C@@H]2c3ccc(-c4ccccc4)c(=O)n3C[C@@H]2[C@@H](CO)[C@@H]1C(=O)NC1CCC1,·,·,3,·,·,·,·,·,·,·,·
COc1ccc(C(=O)C(CN2CCCC2)c2ccccc2)cc1 (stereo not drawn),-3,23,·,-3,5,-4,·,·,·,·,·
COc1cccc(NC(=O)c2ccc3nsnc3c2)c1,63*,-13,-55,-5,60*,43,58*,56*,85*,80*,71*
O=C1C(Cl)=C(N2CCC(C(=O)O)CC2)C(=O)c2ccccc21,63*,-30,·,10,39,28,56*,71*,15,-1,-4
Cn1c(=O)c2ncn(CC(=O)Nc3cccc(-c4nc5ccccc5s4)c3)c2n(C)c1=O,72*,-146,·,0,-8,60*,12,43,64*,36,24
COc1cccc(S(=O)(=O)N[C@H]2C=C[C@@H](CC(=O)NCc3ccc(F)cc3)O[C@H]2CO)c1,·,·,15,·,·,·,·,·,·,·,·
SMILES,SENP6 block,SENP8 block-1,LGR2 antag,HSP90 inh,SENP7 inh,SENP8 block-2,SENP8 confirm,SENP6 conf,SENP7 confirm,Casp3 select,Luc interf
COc1cccc(/C=N/Nc2ccc(C(=O)O)cc2)c1O,99*,-29,·,95*,99*,98*,99*,100*,102*,98*,97*
Cc1ccc2oc(-c3ccco3)nc2c1,66*,-186,·,-3,55*,44,-14,12,76*,22,0
Cc1ccc(NC(=O)c2sc3ccccc3c2Cl)nc1,72*,4,-76,-6,93*,63*,3,2,0,8,-2
c1ccc(-c2noc(-c3ccco3)n2)nc1,74*,1,·,10,73*,42,65*,68*,92*,92*,70*
Cc1noc(C)c1S(=O)(=O)Nc1ccc2c(c1)C(=O)N([C@H](C)CO)C[C@@H](C)[C@@H](CN(C)C(=O)NC1CCCCC1)OCCCC[C@H](C)O2,·,·,23,·,·,·,·,·,·,·,·
O=C(N/C=C/c1ccccc1)c1ccccc1,71*,-16,-92,·,41,58*,-6,46,82*,63*,36
O=C(N/N=C/c1ccc(Sc2ccccn2)o1)c1cc2ccccc2cc1O,94*,-61,·,0,64*,93*,90*,97*,101*,92*,76*
NC(=O)c1ccccc1NC(=O)/C=C/c1c(Cl)cccc1Cl,53*,3,·,1,45,-7,-14,-8,86*,42,4
Cc1ccc(C(=O)Nc2nc3c(s2)CCCC3)o1,94*,-54,·,6,93*,82*,11,90*,100*,93*,29
CCCCN1C(=O)Cc2c1nc(N)c1c(N)nc(N(CCC)CCC)c(C#N)c21,·,-327,·,0,·,·,·,·,·,·,·
